Measurements: PubChem BioAssay (EPA / NIEHS)
Calls of active or inactive are those of the source. The calls were made as follows: active = hit-call score of the fitted dose curve at least 0.9, where 1 is the maximum; inactive = score below 0.9.

How the values were obtained:
Conditions in all cases: mRNA level, 48 h; actives raise or lower the signal
[1] = read-out: Tumor necrosis factor receptor superfamily member 6 (Homo sapiens) (UniProt P25445); test: LTEA_HepaRG_FAS: Life Technologies and Expression Analysis (LTEA) Assay for Fas cell surface death receptor (FAS) using HepaRG (AID 2283447)
Method in brief: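 Differentiated human HepaRG cells, pre-cultured 48 h, were exposed in duplicate for 48 h to 8-point half-log concentrations (top 100 uM, 0.5% DMSO) in serum-free induction medium; FAS mRNA measured by qRT-PCR, normalized to ACTB/GAPDH/POLR2A, bidirectional fit versus DMSO.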

[2] = read-out: Cyclin D2 (CCND2), CCND2 (gene 894); test: LTEA_HepaRG_CCND2: Life Technologies and Expression Analysis (LTEA) Assay for Cyclin D2 (CCND2) using HepaRG (AID 2283449);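 also: CCND2 transcript measured by TaqMan qRT-PCR and normalised to three housekeeping genes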
Method in brief: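 In this HepaRG study, an eight-point concentration series (max 100 uM, 0.5% DMSO) is applied for 48 h. CCND2 mRNA change is derived by qRT-PCR normalised to ACTB, GAPDH and POLR2A.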

[3] = read-out: Cyclin Dependent Kinase Inhibitor 1A (CDKN1A), CDKN1A (gene 1026); test: LTEA_HepaRG_CDKN1A: Life Technologies and Expression Analysis (LTEA) Assay for Cyclin Dependent Kinase Inhibitor 1A (CDKN1A) using HepaRG (AID 2283450)
Method in brief: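 Read-out is CDKN1A mRNA by TaqMan qRT-PCR, normalized to three housekeeping genes and fitted in both directions against the DMSO baseline. Human HepaRG cells were treated 48 h with test chemicals up to 100 uM in half-log steps, 0.5% DMSO.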

[4] = read-out: Cyclin D1 (CCND1), CCND1 (gene 595); test: LTEA_HepaRG_CCND1: Life Technologies and Expression Analysis (LTEA) Assay for Cyclin D1 (CCND1) using HepaRG (AID 2283451)
Method in brief: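 HepaRG plated 48 h, medium switched to serum-free induction medium, chemicals added in duplicate (top 100 uM, half-log steps, 0.5% DMSO) for 48 h, cells lysed, RNA measured by TaqMan qRT-PCR.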

[5] = read-out: catalase (CAT), CAT (gene 847); test: LTEA_HepaRG_CAT: Life Technologies and Expression Analysis (LTEA) Assay for catalase (CAT) using HepaRG (AID 2283452)
Method in brief: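 Differentiated HepaRG cells in serum-free induction medium were dosed 48 h in duplicate, eight half-log concentrations from 100 uM in 0.5% DMSO. Transcript measured by TaqMan qRT-PCR, normalised to ACTB/GAPDH/POLR2A, fitted bidirectionally against DMSO.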

[6] = read-out: flavin-containing dimethylaniline monooxygenases 3 (FMO3), FMO3 (gene 2328); test: LTEA_HepaRG_FMO3: Life Technologies and Expression Analysis (LTEA) Assay for flavin-containing dimethylaniline monooxygenases 3 (FMO3) using HepaRG (AID 2283453);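 as to AC50: FMO3 transcript by TaqMan qRT-PCR normalized to ACTB GAPDH and POLR2A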
Method in brief: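 FMO3 transcript quantified by TaqMan qRT-PCR against three housekeeping genes after 48 h chemical exposure of HepaRG cells. Eight-point half-log series, top 100 uM, 0.5% DMSO vehicle; phenobarbital 1mM induction control; up- or down-regulation fitted.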

[7] = read-out: Cytochrome P450 (CYP1A1), CYP1A1 (gene 1543); test: LTEA_HepaRG_CYP1A1: Life Technologies and Expression Analysis (LTEA) Assay for Cytochrome P450 (CYP1A1) using HepaRG (AID 2283454)
Method in brief: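 HepaRG, 48 h post-plating switched to serum-free induction medium; 8-pt conc-response (top 100 uM, half-log, 0.5% DMSO), duplicates, 48 h. Lysis in RLT, TaqMan qRT-PCR for CYP1A1; gain or loss vs DMSO.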

[8] = read-out: CFLAR gene, CFLAR (gene 8837); test: LTEA_HepaRG_CFLAR: Life Technologies and Expression Analysis (LTEA) Assay for CFLAR gene using HepaRG (AID 2283455)
Method in brief: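 Gain- or loss-of-signal changes in CFLAR transcript were fitted bidirectionally relative to 0.5% DMSO. Cells (HepaRG, duplicate wells) were dosed for 48 h across eight half-log concentrations topping at 100 uM; quantitation by TaqMan qRT-PCR.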

[9] = read-out: Forkhead box O1 (FOXO1), FOXO1 (gene 2308); test: LTEA_HepaRG_FOXO1: Life Technologies and Expression Analysis (LTEA) Assay for Forkhead box O1 (FOXO1) using HepaRG (AID 2283456)
Method in brief: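 Using one lot of HepaRG hepatic cells kept in 0.5% DMSO, the team applied test chemicals in duplicate, half-log dilutions from 100 uM, for 48 h. Expression, normalised to ACTB/GAPDH/POLR2A, was compared with vehicle in either direction.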

[10] = read-out: growth arrest and DNA damage 45 (GADD45A), GADD45A (gene 1647); test: LTEA_HepaRG_GADD45A: Life Technologies and Expression Analysis (LTEA) Assay for growth arrest and DNA damage 45 (GADD45A) using HepaRG (AID 2283458)
Method in brief: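 GADD45A expression was measured by TaqMan qRT-PCR against three housekeeping genes (ACTB, GAPDH, POLR2A) after 48 h treatment of HepaRG cells. Eight-point half-log series up to 100 uM in 0.5% DMSO, run in duplicate.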

[11] = read-out: Forkhead box O3 (FOXO3), FOXO3 (gene 2309); test: LTEA_HepaRG_FOXO3: Life Technologies and Expression Analysis (LTEA) Assay for Forkhead box O3 (FOXO3) using HepaRG (AID 2283459)
Method in brief: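 Gene-expression endpoint: FOXO3 transcript level by qRT-PCR in HepaRG cultures treated 48 h with chemicals up to 100 uM (half-log, 0.5% DMSO vehicle).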

[12] = read-out: ABC Transporter (ABCB1), ABCB1 (gene 5243); test: LTEA_HepaRG_ABCB1: Life Technologies and Expression Analysis (LTEA) Assay for ABC Transporter (ABCB1) using HepaRG (AID 2283460)
Method in brief: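 Human liver HepaRG line treated 48 h with up to 100 uM compound (eight half-log points, 0.5% DMSO); ABCB1 mRNA change fitted bidirectionally against DMSO controls.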

[13] = read-out: growth arrest and DNA damage 45 (GADD45B), GADD45B (gene 4616); test: LTEA_HepaRG_GADD45B: Life Technologies and Expression Analysis (LTEA) Assay for growth arrest and DNA damage 45 (GADD45B) using HepaRG (AID 2283461)
Method in brief: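 HepaRG, ~100,000 cells/well, 48 h plating; serum-free induction medium; cpd 100 uM top, half-log x8, 0.5% DMSO, duplicate, 48 h; lysis in RLT, RNA isolation, qRT-PCR; norm ACTB/GAPDH/POLR2A; bidirectional fit vs DMSO.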

[14] = read-out: ABC Transporter (ABCC3), ABCC3 (gene 8714); test: LTEA_HepaRG_ABCC3: Life Technologies and Expression Analysis (LTEA) Assay for ABC Transporter (ABCC3) using HepaRG (AID 2283462)
Method in brief: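 Human HepaRG, 48 h dosing, 8-pt half-log series from 100 uM, 0.5% DMSO vehicle, duplicates. ABCC3 mRNA by TaqMan qRT-PCR, housekeeping-normalized; bidirectional curve fit vs DMSO.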

[15] = read-out: ABC Transporter (ABCC2), ABCC2 (gene 1244); test: LTEA_HepaRG_ABCC2: Life Technologies and Expression Analysis (LTEA) Assay for ABC Transporter (ABCC2) using HepaRG (AID 2283464)
Method in brief: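 HepaRG, 48 h post-plating; serum-free induction medium; cpd 8-pt, 100 uM top, half-log, 0.5% DMSO, duplicate, 48 h. Readout: ABCC2 mRNA by qRT-PCR, norm. ACTB/GAPDH/POLR2A. Bidirectional fit vs DMSO baseline.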

[16] = read-out: Broad substrate specificity ATP-binding cassette transporter ABCG2 (Homo sapiens) (UniProt Q9UNQ0); test: LTEA_HepaRG_ABCG2: Life Technologies and Expression Analysis (LTEA) Assay for ABC Transporter (ABCG2) using HepaRG (AID 2283465)
Method in brief: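 Gene expression of ABCG2 in HepaRG liver cells is quantified by qRT-PCR following 48 h exposure across an eight-point series topping at 100 uM. Values come from bidirectional fitting relative to DMSO vehicle.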

[17] = read-out: ATP-citrate lyase (ACLY), ACLY (gene 47); test: LTEA_HepaRG_ACLY: Life Technologies and Expression Analysis (LTEA) Assay for ATP-citrate lyase (ACLY) using HepaRG (AID 2283466)
Method in brief: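 ACLY expression changes in human HepaRG liver cells are quantified by qRT-PCR after 48 h exposure to test chemicals (maximum 100 uM, half-log steps). Values are fitted in both directions relative to 0.5% DMSO vehicle.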

[18] = read-out: Fatty acid synthase (Homo sapiens) (UniProt P49327); test: LTEA_HepaRG_FASN: Life Technologies and Expression Analysis (LTEA) Assay for Fatty Acid Synthase (FASN) using HepaRG (AID 2283448)
Method in brief: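 FASN transcript measured by TaqMan qRT-PCR, normalised to three housekeeping genes, after 48 h chemical exposure of HepaRG cells. Eight-point half-log series from 100 uM in 0.5% DMSO, duplicates; gain or loss fitted against vehicle.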

[19] = read-out: ABC Transporter (ABCB11), ABCB11 (gene 8647); test: LTEA_HepaRG_ABCB11: Life Technologies and Expression Analysis (LTEA) Assay for ABC Transporter (ABCB11) using HepaRG (AID 2283463)
Method in brief: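 Using HepaRG cultures held in 0.5% DMSO, chemicals were tested at half-log dilutions from 100 uM for 48 h. Induction or suppression of ABCB11 mRNA, normalized to ACTB, GAPDH and POLR2A, was fitted bidirectionally against vehicle.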

Chain of Broad substrate specificity ATP-binding cassette transporter ABCG2 (Homo sapiens) (Q9UNQ0 whole entry, looked up): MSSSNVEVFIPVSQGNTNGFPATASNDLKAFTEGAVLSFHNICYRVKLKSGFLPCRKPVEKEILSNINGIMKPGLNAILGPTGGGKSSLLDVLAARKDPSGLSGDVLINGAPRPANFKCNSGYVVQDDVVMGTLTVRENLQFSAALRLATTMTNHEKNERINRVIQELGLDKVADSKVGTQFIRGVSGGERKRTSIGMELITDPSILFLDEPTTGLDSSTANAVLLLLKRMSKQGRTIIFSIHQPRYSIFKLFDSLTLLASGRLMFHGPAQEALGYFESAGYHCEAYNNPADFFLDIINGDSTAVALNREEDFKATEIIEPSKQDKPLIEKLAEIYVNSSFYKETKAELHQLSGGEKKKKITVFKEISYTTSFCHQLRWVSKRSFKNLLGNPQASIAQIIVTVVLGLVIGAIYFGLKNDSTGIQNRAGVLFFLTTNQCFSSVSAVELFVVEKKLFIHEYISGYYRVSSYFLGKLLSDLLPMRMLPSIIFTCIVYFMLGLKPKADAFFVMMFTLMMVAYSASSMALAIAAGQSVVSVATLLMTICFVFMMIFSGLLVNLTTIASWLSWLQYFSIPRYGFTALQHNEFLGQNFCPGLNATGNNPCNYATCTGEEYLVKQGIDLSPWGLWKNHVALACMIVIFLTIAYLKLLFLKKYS
Chain of Fatty acid synthase (Homo sapiens) (P49327 whole entry, looked up): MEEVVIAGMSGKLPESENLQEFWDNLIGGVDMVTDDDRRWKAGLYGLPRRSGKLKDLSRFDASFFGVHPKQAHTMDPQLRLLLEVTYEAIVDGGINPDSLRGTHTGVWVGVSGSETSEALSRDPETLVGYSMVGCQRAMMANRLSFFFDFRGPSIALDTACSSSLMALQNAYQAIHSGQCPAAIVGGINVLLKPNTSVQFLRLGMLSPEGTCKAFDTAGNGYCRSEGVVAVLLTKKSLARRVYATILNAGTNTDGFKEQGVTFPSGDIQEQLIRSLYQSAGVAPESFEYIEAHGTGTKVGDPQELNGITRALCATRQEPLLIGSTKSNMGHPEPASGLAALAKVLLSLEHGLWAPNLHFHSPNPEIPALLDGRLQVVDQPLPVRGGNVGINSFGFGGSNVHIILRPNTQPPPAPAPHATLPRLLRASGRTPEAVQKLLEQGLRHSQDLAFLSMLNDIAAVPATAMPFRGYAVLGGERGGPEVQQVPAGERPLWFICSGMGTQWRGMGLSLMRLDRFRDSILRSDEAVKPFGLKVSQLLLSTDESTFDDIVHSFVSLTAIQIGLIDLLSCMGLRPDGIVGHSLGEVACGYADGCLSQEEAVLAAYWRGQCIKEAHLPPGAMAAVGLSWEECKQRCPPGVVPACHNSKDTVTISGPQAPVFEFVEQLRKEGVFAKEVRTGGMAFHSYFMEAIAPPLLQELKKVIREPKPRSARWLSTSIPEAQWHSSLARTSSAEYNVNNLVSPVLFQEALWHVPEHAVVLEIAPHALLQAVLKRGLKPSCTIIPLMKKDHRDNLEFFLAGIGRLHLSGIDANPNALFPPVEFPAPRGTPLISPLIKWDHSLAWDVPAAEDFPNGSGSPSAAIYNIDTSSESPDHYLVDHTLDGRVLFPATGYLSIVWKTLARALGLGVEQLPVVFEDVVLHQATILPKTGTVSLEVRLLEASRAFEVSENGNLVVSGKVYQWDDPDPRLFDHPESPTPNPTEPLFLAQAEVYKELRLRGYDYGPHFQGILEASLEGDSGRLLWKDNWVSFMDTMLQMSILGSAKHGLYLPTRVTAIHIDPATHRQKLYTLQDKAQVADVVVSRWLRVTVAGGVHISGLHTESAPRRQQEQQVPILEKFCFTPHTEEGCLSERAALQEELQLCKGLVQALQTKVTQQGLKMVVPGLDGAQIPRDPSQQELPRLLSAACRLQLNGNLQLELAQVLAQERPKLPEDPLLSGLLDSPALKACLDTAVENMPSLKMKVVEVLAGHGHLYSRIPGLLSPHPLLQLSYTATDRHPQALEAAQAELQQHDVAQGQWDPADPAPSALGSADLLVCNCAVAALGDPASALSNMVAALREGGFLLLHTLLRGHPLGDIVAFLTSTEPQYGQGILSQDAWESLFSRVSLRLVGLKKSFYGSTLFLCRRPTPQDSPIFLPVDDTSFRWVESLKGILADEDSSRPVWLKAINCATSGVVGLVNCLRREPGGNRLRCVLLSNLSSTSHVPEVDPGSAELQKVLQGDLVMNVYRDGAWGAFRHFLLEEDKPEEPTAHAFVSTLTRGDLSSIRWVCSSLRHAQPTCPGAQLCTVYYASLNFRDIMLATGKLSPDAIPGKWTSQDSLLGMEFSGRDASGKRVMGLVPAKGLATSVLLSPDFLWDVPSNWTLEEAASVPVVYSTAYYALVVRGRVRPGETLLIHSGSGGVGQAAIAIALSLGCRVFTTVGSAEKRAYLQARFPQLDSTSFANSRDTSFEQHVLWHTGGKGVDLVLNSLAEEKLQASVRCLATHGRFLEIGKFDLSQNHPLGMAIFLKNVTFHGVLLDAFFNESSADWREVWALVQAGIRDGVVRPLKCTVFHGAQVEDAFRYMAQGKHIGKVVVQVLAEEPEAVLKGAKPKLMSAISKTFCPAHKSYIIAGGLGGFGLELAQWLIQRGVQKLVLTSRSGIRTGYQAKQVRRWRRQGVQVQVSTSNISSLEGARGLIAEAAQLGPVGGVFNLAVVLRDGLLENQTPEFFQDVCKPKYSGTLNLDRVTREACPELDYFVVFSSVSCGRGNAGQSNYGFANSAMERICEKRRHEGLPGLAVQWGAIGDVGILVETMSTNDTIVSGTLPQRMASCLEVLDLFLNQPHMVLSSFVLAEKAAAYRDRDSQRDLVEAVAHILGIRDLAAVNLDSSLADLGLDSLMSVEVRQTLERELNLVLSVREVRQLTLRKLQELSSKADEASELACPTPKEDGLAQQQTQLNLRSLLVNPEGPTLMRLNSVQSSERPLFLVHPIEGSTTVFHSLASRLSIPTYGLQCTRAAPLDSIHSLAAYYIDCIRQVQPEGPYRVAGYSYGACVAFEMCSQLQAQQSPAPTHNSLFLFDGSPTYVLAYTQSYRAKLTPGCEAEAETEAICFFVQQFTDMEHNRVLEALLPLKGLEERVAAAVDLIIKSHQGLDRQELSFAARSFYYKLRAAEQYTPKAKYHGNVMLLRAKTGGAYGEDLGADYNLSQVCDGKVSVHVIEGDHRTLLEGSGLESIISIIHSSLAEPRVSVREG

SMILES: Oc1c(Cl)c(Cl)c(Cl)c(Cl)c1Cl
- AC50 [1]: 6.31 µM (active)
- outcome [2]: inactive
- outcome [3]: inactive
- outcome [4]: inactive
- AC50 [5]: 2.73 µM (active)
- AC50 [6]: 4.5 µM (active)
- AC50 [7]: 7.23 µM (active)
- AC50 [8]: 2.17 µM (active)
- AC50 [9]: 6.85 µM (active)
- AC50 [10]: 6 µM (active)
- AC50 [11]: 1.64 µM (active)
- AC50 [12]: 2.1 µM (active)
- AC50 [13]: 15 µM (active)
- AC50 [14]: 2.09 µM (active)
- AC50 [15]: 2.03 µM (active)
- AC50 [16]: 6.05 µM (active)
- AC50 [17]: 1.61 µM (active)

SMILES: Oc1ccc(C(c2ccc(O)cc2)(C(F)(F)F)C(F)(F)F)cc1
- outcome [1]: inactive
- AC50 [2]: 0.147 µM (active)
- outcome [3]: inactive
- outcome [4]: inactive
- AC50 [5]: 89.2 µM (active)
- AC50 [6]: 78.3 µM (active)
- AC50 [7]: 50 µM (active)
- AC50 [8]: 91.3 µM (active)
- AC50 [9]: 81 µM (active)
- outcome [10]: inactive
- outcome [11]: inactive
- outcome [12]: inactive
- outcome [13]: inactive
- outcome [14]: inactive
- outcome [15]: inactive
- outcome [16]: inactive
- outcome [17]: inactive

SMILES: Cc1cccc([N+](=O)[O-])c1
- outcome [18]: inactive
- outcome [2]: inactive
- outcome [3]: inactive
- outcome [4]: inactive
- outcome [5]: inactive
- outcome [6]: inactive
- AC50 [7]: 50 µM (active)
- outcome [8]: inactive
- outcome [9]: inactive
- outcome [10]: inactive
- outcome [11]: inactive
- outcome [12]: inactive
- outcome [13]: inactive
- outcome [14]: inactive
- outcome [15]: inactive
- outcome [16]: inactive
- outcome [17]: inactive

SMILES: COc1ccc(O)c(C(C)(C)C)c1
- outcome [1]: inactive
- outcome [2]: inactive
- outcome [3]: inactive
- outcome [5]: inactive
- outcome [6]: inactive
- outcome [7]: inactive
- outcome [8]: inactive
- outcome [9]: inactive
- outcome [10]: inactive
- outcome [11]: inactive
- outcome [12]: inactive
- outcome [13]: inactive
- outcome [14]: inactive
- outcome [15]: inactive
- outcome [16]: inactive
- outcome [17]: inactive

SMILES: Cc1ccccc1[N+](=O)[O-]
- outcome [1]: inactive
- outcome [3]: inactive
- outcome [4]: inactive
- outcome [5]: inactive
- outcome [6]: inactive
- outcome [7]: inactive
- outcome [8]: inactive
- outcome [9]: inactive
- outcome [10]: inactive
- outcome [11]: inactive
- outcome [12]: inactive
- outcome [13]: inactive
- outcome [14]: inactive
- outcome [19]: inactive
- outcome [15]: inactive
- outcome [16]: inactive
- outcome [17]: inactive

SMILES: Cc1ccc(O)c(C)c1
- outcome [1]: inactive
- outcome [2]: inactive
- outcome [3]: inactive
- outcome [4]: inactive
- outcome [5]: inactive
- outcome [6]: inactive
- outcome [7]: inactive
- outcome [8]: inactive
- outcome [9]: inactive
- outcome [10]: inactive
- outcome [11]: inactive
- outcome [12]: inactive
- outcome [13]: inactive
- outcome [14]: inactive
- outcome [15]: inactive
- outcome [16]: inactive
- outcome [17]: inactive

SMILES: CCCCCCCCOC(=O)c1ccccc1C(=O)OCCCCCCCC
- outcome [1]: inactive
- outcome [2]: inactive
- outcome [3]: inactive
- outcome [4]: inactive
- outcome [5]: inactive
- outcome [6]: inactive
- outcome [7]: inactive
- outcome [8]: inactive
- outcome [9]: inactive
- outcome [10]: inactive
- outcome [11]: inactive
- outcome [12]: inactive
- outcome [13]: inactive
- outcome [14]: inactive
- outcome [15]: inactive
- outcome [16]: inactive
- outcome [17]: inactive

SMILES: Clc1ccc(Cl)cc1
- outcome [1]: inactive
- outcome [2]: inactive
- outcome [3]: inactive
- outcome [4]: inactive
- outcome [5]: inactive
- outcome [6]: inactive
- outcome [7]: inactive
- outcome [8]: inactive
- outcome [9]: inactive
- outcome [10]: inactive
- outcome [11]: inactive
- outcome [12]: inactive
- outcome [13]: inactive
- outcome [14]: inactive
- outcome [19]: inactive
- outcome [15]: inactive
- outcome [16]: inactive
- outcome [17]: inactive
